Assay outcomes deposited in PubChem by National Center for Advancing Translational Sciences (NCATS).
Shown are actives, neighbours in structure and some others; about 1% of the full set was active somewhere.
RGS4 inh: human RGS4 inhibition; hit rate 0.039% among 390,000; Potency, µM (titrated, usually from 114 µM), without a hit: at the top dose activity change, negative = inhibition, hits mostly inhibitors; P49798; Transcreener GDP fluorescence polarization, RGS4-accelerated GTP hydrolysis; AID 504845; note: nearly all actives have a fitted effect of over 75% in size
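MLSMR compounds (23 nl, pin-transferred) preincubated 10 min at room temperature with a 500nM (2x) first reagent, then RGS4 at 900nM (2x) plus Transcreener GDP mix added; fluorescence polarization (620/688 nm) read before and after 90 min at 30 °C.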
TrxR1 substrate: is turned over as a substrate by rat TrxR1; O89049; purified TrxR1 substrate turnover, NADPH consumption readout; Potency, µM (titrated, usually from 114 µM), for the others: at the highest dose activity change, negative = substrate turnover; hit rate 0.01% among 390,000; AID 588456; note: nearly all actives have a fitted effect of over 50% in size
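Rat TrxR1, dispensed at 90 nM, was prereduced with 400 uM NADPH (final) for 5 min at ~22 deg C, then incubated with compound 15 min before 400 uM selenite. A first-read NADPH fluorescence drop versus no-compound background flagged substrates.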
GALK inhibitor: galactokinase (human) inhibition; Purified GALK, Kinase-Glo residual ATP luminescence; Potency, µM (highest dose often 57.5 µM), inactives show at the top dose activity change, negative = inhibition, actives largely listed as inhibitors; hit rate 0.007% among 270,000; P51570
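Quantitative HTS: GALK 5 nM, ATP 35 uM, galactose 100 uM, 1 h room temperature, then luciferase-based ATP detection.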
Eya2 phos inh: inhibitors of human Eya2 phosphatase activity | recombinant Eya2, OMFP fluorescence dephosphorylation (OMFP is methylfluorescein phosphate) | O00167 | hit rate 0.006% among 330,000 | Potency, µM (series often up to 76.9 µM), for inactives: at the highest dose activity, negative = inhibition, hits mostly inhibitors
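Eya2 (0.2 uM) preincubated 10 min at ambient with compound, then OMFP substrate added at 50 uM; 10 min reaction in 50 mM HEPES pH 7.5, 50 mM NaCl, 5 uM MgCl2, 0.05% BSA, 1 mM DTT. Fluorescence read at Ex 485/Em 525 nm.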
rTrxR1 inhibitor: blocks rat thioredoxin reductase 1 | recombinant rTrxR1, NADPH fluorescence consumption, selenite substrate | Potency, µM (doses to about 114 µM), without a hit: top-dose activity change, negative = inhibition, usual class: inhibitors | hit rate 1% among 390,000; note: nearly all actives have a fitted effect of over 65% in size
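Rat TrxR1 (90 nM in the dispensed reagent) was pre-reduced with 400 uM NADPH for 5 min at room temperature, then incubated with compound for 15 min. After 400 uM selenite was added, NADPH fluorescence (Ex 340/Em 450 nm) was followed for 8 min.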
USP2a inh: inhibitors of human ubiquitin-specific protease USP2a | O75604 | USP2 core, Ub-CHOP2 coupled fluorogenic reporter, 485/531 | Potency, µM (highest dose often 38.3 µM), inactives show top-dose activity change, negative = inhibition, most hits filed as inhibitors | hit rate 0.01% among 330,000 | AID 463254;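 note: plate controls were DMSO wells for no effect and full inhibition by NEM control for full effect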
Target sequence (O75604 whole entry, looked up): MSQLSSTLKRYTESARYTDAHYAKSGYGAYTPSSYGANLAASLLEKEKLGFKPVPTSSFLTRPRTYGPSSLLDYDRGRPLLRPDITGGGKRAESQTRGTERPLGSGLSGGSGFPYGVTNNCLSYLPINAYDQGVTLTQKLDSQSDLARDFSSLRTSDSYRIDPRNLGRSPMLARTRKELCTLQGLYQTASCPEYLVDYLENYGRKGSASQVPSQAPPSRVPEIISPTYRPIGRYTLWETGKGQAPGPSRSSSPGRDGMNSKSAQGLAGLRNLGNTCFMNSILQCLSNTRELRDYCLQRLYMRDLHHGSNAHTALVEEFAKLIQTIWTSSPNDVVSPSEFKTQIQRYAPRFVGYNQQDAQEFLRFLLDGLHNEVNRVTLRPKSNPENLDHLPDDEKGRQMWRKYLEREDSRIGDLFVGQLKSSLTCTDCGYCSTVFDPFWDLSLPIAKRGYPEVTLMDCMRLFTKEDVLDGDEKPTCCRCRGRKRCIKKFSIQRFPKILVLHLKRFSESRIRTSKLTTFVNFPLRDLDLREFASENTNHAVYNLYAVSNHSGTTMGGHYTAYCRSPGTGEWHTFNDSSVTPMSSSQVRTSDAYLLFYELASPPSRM
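Deubiquitinase activity read as fluorescence (485/531 nm) after Ub-CHOP2 cleavage activates the enterokinase reporter on its substrate; USP2 core 10nM, Ub-CHOP2 and substrate 25nM each, 30min compound preincubation then 60min RT; data normalized to NEM, curves fitted.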
* marks the source's active call; other numbers are inactive results; ! = not active in a repeat; [ ] = dose if it differs, or a comment. Calls come from the whole dose curve; as a rule, active = well fitted curve in the direction sought with a large enough effect; inconclusive = small, poorly fitted or top-dose-only effect, or another doubt; inactive = no such curve, though single readings can be large; an effect the other way counts as inactive or inconclusive. Unless noted, % is set by controls: 0 for no effect and ±100 for the full control effect; potency is the fitted concentration of half-maximal effect.

Screening CCN(CC)CCC(c1ccc(N(C)C)cc1)c1c(OC)cc(OC)c2c1OC(=O)CC2c1ccc(N(C)C)cc1 (stereo not drawn) returned RGS4 inh -13%, TrxR1 substrate 2% and rTrxR1 inhibitor inconclusive.
`C=CCn1c(SCC(=O)N(CC)C2CCS(=O)(=O)C2)nc2scc(-c3ccccc3)c2c1=O` (stereo not drawn) gave RGS4 inh -46%, TrxR1 substrate -8% and rTrxR1 inhibitor 45µM*.
For CNc1oc(Cc2ccccc2)nc1S(=O)(=O)c1ccc(Cl)cc1 the results were RGS4 inh -16%, TrxR1 substrate -3%, GALK inhibitor -2%, Eya2 phos inh -1%, rTrxR1 inhibitor 11µM* and USP2a inh 0%.
C=CCNc1nnc(SC2CC(=O)N(c3ccc(OC)cc3)C2=O)s1 (stereo not drawn) was read as RGS4 inh -22%, TrxR1 substrate 11%, GALK inhibitor 3%, Eya2 phos inh 0%, rTrxR1 inhibitor 4µM* and USP2a inh 3%.
Screening CC1(C)CCC(=O)c2ccccc21 returned RGS4 inh 20%, TrxR1 substrate 5%[57.1 µM] and rTrxR1 inhibitor 7%[57.1 µM].
Screening CC(=O)c1ccc(NC(=O)CCCC(=O)c2ccccc2)cc1 returned RGS4 inh -12%, TrxR1 substrate 7%, GALK inhibitor 2%, Eya2 phos inh 1%, rTrxR1 inhibitor 30% and USP2a inh 1%.
`Cc1nc2c(-c3ccccc3)c(C)nn2c(C)c1CCC(=O)NCc1ccco1` gave RGS4 inh -11%, TrxR1 substrate 5%, GALK inhibitor 1%, Eya2 phos inh 19%, rTrxR1 inhibitor -4% and USP2a inh 1%.
Screening COCCn1c(=NC(=O)CCS(=O)(=O)c2ccccc2)sc2cc(C)ccc21 returned RGS4 inh inconclusive, TrxR1 substrate -1%, GALK inhibitor -2%, Eya2 phos inh -7%, rTrxR1 inhibitor 40µM* and USP2a inh 1%.
O=C1C=CC(=O)N1CCNc1ncc(C(F)(F)F)cc1Cl was read as RGS4 inh inconclusive, TrxR1 substrate -7%, GALK inhibitor 6%, Eya2 phos inh 6%, rTrxR1 inhibitor 2µM* and USP2a inh 1%.
`Cc1ccc(C(=O)CCS(=O)(=O)c2ccc(F)cc2)cc1` gave RGS4 inh inconclusive, TrxR1 substrate -11%, GALK inhibitor -6%, Eya2 phos inh -7%, rTrxR1 inhibitor 1.1µM* and USP2a inh -2%.
Screening CCN1C(=O)CS/C1=N\S(=O)(=O)c1ccc(Cl)cc1 returned RGS4 inh -13%, TrxR1 substrate 0%[57.1 µM], GALK inhibitor -1%, Eya2 phos inh 2%, rTrxR1 inhibitor 10%[57.1 µM] and USP2a inh 2%.
C/C=C\C=C\C(=O)N1CC2(CC(c3cccc(NC(=O)COc4ccc(Cl)cc4)c3)=NO2)C[C@H]1C(N)=O (stereo partly drawn) was read as RGS4 inh inconclusive, TrxR1 substrate 12%[57.1 µM], GALK inhibitor 1%, Eya2 phos inh -2%, rTrxR1 inhibitor 25µM* and USP2a inh 5%.
For Nc1ccc(/C=C/c2ccnc3ccccc23)cc1[N+](=O)[O-] the results were TrxR1 substrate -4%[0.0914 µM] and rTrxR1 inhibitor 1%.
O=C1Nc2ccccc2/C1=C\C(=O)c1ccccc1 was read as RGS4 inh inconclusive, TrxR1 substrate -7%, Eya2 phos inh 3%, rTrxR1 inhibitor inconclusive and USP2a inh 3%.
CCCOC(=O)C1=C(C)CS[C@@H]2[C@H](NC(=O)COc3ccccc3)C(=O)N12 was read as TrxR1 substrate 4% and rTrxR1 inhibitor -13%.
Screening Nc1ccc(-c2nc3ncccc3o2)c(Cl)c1 returned RGS4 inh 22%, TrxR1 substrate 23%[57.1 µM], GALK inhibitor -3%, Eya2 phos inh -12%, rTrxR1 inhibitor 8%[57.1 µM] and USP2a inh 2%.
Cc1nc([N+](=O)[O-])c(Br)n1CC(=O)c1ccccc1 was read as RGS4 inh 19%, TrxR1 substrate -9%, GALK inhibitor -1%, Eya2 phos inh 11%, rTrxR1 inhibitor 11µM* and USP2a inh 0%.
Screening O=C(NC1CCCC1)C(c1ccc(F)cc1)N(Cc1ccc(F)cc1)C(=O)c1ccn[nH]1 (stereo not drawn) returned RGS4 inh 15%, TrxR1 substrate 2%[57.1 µM], Eya2 phos inh -4%, rTrxR1 inhibitor 3%[57.1 µM] and USP2a inh 2%.
For COc1ccc(-c2csc(N3CCN(C(=O)c4ccco4)CC3)n2)cc1 the results were RGS4 inh -37%, TrxR1 substrate -2%[57.1 µM], GALK inhibitor 2%, Eya2 phos inh 1%, rTrxR1 inhibitor 8%[57.1 µM] and USP2a inh 11µM*.
Screening COc1ccc2c(COC(=O)c3ccc(C)c(S(=O)(=O)N4CCOCC4)c3)cc(=O)oc2c1 returned RGS4 inh -26%, TrxR1 substrate 63% and rTrxR1 inhibitor -15%.
`C=CCOC(=O)/C(=C/c1ccco1)NC(=O)/C=C/c1ccccc1` gave RGS4 inh -4%, TrxR1 substrate -5%, GALK inhibitor 4%, Eya2 phos inh -1%, rTrxR1 inhibitor 18µM* and USP2a inh 7%.
For COc1cc2c(NC3CCN(C(C)C)CC3)nc(N3CCCN(C)CC3)nc2cc1OCCOCCN1CCCC1 the results were TrxR1 substrate 110% and rTrxR1 inhibitor -19%.
`NC(=O)C1CCN(C2=C(NS(=O)(=O)c3ccc(Cl)cc3)C(=O)c3ccccc3C2=O)CC1` gave RGS4 inh -2%, TrxR1 substrate -2%, GALK inhibitor 1%, Eya2 phos inh -23%, rTrxR1 inhibitor 20µM* and USP2a inh 1%.
Cc1ccc(C2C=C(c3ccccc3)Nc3ncnn32)cc1 (stereo not drawn) was read as RGS4 inh inconclusive, TrxR1 substrate 22% and rTrxR1 inhibitor 45µM*.
O=C(CN1CCN(C(=O)c2ccco2)CC1)Nc1ccccc1 was read as RGS4 inh 2%, TrxR1 substrate 7%, GALK inhibitor -1%, Eya2 phos inh 4%, rTrxR1 inhibitor 19% and USP2a inh 0%.
O=C(CCS(=O)(=O)c1ccccc1)N(CCCN1CCOCC1)c1nc2ccc(F)cc2s1 was read as RGS4 inh -1%, TrxR1 substrate 8%, Eya2 phos inh 20%, rTrxR1 inhibitor 7.1µM* and USP2a inh -2%.
`CCOc1ccccc1C(c1c(O)nc(SC)[nH]c1=O)c1c(O)nc(SC)[nH]c1=O` gave RGS4 inh -26%, TrxR1 substrate 1% and rTrxR1 inhibitor inconclusive.
For Nc1ccc2c(c1)C(=O)C(=O)c1ccccc1-2 the results were RGS4 inh inconclusive, TrxR1 substrate 4µM*, GALK inhibitor 6.3µM*, Eya2 phos inh -5%, rTrxR1 inhibitor 6.3µM* and USP2a inh 6%.
